We go through 51 compounds from ChEMBL document CHEMBL3988442, “University of Dundee, Small-Polar-MMV Screening Library” (2021).

The target of experiment [1] is T1, Aspartate--tRNA(Asp/Asn) ligase (Mycobacterium tuberculosis (strain ATCC 25618 / H37Rv)) (UniProt P9WFW3). Further: in the data most compounds retested in dose-response had high values.
T1 sequence (whole entry): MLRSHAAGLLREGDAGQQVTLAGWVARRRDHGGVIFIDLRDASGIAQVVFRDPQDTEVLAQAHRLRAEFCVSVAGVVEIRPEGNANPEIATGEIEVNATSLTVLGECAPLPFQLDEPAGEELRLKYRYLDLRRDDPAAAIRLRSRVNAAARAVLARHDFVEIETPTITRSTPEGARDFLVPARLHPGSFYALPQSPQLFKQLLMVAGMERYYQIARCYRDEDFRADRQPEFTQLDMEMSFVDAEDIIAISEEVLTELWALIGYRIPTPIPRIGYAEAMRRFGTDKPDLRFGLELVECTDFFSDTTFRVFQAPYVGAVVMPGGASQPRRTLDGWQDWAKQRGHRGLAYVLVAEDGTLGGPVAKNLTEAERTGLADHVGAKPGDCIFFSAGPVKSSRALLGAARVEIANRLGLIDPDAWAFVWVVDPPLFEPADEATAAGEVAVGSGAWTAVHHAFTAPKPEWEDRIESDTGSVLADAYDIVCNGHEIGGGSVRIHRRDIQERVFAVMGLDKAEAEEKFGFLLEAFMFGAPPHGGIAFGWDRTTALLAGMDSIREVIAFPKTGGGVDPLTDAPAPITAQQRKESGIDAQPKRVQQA
Put plainly: Assay for Asp RNA synthetase-1 from Mycobacterium tuberculosis. The settings on record: 30 µM. Further details: scale not given: direction of the effect not stated beside the values. It is filed as functional.

The target in experiment [2] is Shiga toxin 2 (Escherichia coli O157:H7) (UniProt P09385+P09386). Put plainly: E. coli 0.157:H7 Shiga Toxin SOP - stx2 screening assay. Further details: scale not given: direction of the effect not stated beside the values. The settings on record: 30 µM. Type of experiment: functional.

Structures are written as SMILES.

As for `CC(C)NC(=O)N1CCN(C(=O)N(C)C)CC2(CC(=O)N(C)C2)C1` (configuration not stated), the figures for the Percent Effect in experiment [1] and in experiment [2] were -7.76% and -39.2%, respectively.

As to `CC(C)C(=O)N1CCN(Cc2csc(-c3ncccn3)n2)CC1`, the results for the Percent Effect in experiment [1] and in experiment [2] were -4.22% and 0.445%, respectively.

Turning to `CCc1nc(CN2CCCN(C(=O)C(C)COC)CC2)cs1` (configuration not stated), the Percent Effect in experiment [1] is -0.303%; in experiment [2], -63.3%.

In the case of `CCS(=O)(=O)N1CCO[C@H]2[C@H](OCCCn3cccn3)CC[C@@H]21`, the Percent Effect in experiment [1] was 0.786%; in experiment [2], -17.2%.

On to `Cc1nn(-c2ccccc2)nc1C(=O)N1CCCC1c1cnn(C)c1` (configuration not stated), for which the Percent Effect in experiment [1] was determined as 2.1%; in experiment [2], 18.4%.

Turning to `Fc1cnc(N2C[C@H]3CCC[C@@]3(COc3ccccn3)C2)nc1`, the figures for the Percent Effect in experiment [1] and in experiment [2] were 0.435% and 2.51%, respectively.

On to `Cc1cc(C)n(CC2CN(CC(=O)NC3CCCC3)CCO2)n1` (configuration not stated), for which the Percent Effect in experiment [1] turned out to be 0.91%; in experiment [2], 13.3%.

As for `Cc1nc(CN(Cc2ccccc2)C2CCS(=O)(=O)C2)oc1C` (configuration not stated), the Percent Effect is -0.478% in experiment [1] and 24.1% in experiment [2].

For the compound `Cc1nc(CN2CCN(Cc3nccn3C)CC2)no1`, the Percent Effect is -3.87% in experiment [1] and 6.4% in experiment [2].

As to `CC(=O)N(Cc1noc(C)n1)C1CCN(CCOc2ccccc2)C1` (configuration not stated), the Percent Effect in experiment [1] is 2.87%; in experiment [2], -29.9%.

Take `COc1ccc(C2=CCN(C(=O)C3CC(=O)N(C4CC4)C3)CC2)cc1` (configuration not stated): the Percent Effect in experiment [1] was determined as 1.54%; in experiment [2], 2.8%.

Consider `O=C(COc1coc(CN2CCCCC2)cc1=O)Nc1ccc(Cl)cc1`, for which the Percent Effect is 3.86% in experiment [1] and -36.2% in experiment [2].

Take `COc1cccc(S(=O)(=O)NC(=O)COC2CCCC2)c1`: the Percent Effect in experiment [1] was 2.03%; in experiment [2] it was -4.79%.

With `O=C(Cn1cc(C(=O)O)ccc1=O)Nc1ccc(F)cc1Cl`, the Percent Effect in experiment [1] is -8.57%; in experiment [2], -28.6%.

For the compound `Cc1c[nH]cc1C(=O)N1CCN(CCc2cccs2)CC1`, the figures for the Percent Effect in experiment [1] and in experiment [2] were -4.34% and -33.2%, respectively.

Consider `Cc1ccc(NS(=O)(=O)c2cc3c(c(C(=O)O)c2)OCCO3)c(F)c1`, for which the Percent Effect in experiment [1] was -2.58%; in experiment [2], -5.6%.

`CC(=O)N(Cc1ncc(C)o1)C1CCN(Cc2noc(C)n2)C1` (configuration not stated): the Percent Effect in experiment [1] was 5.42%; in experiment [2], 4.63%.

Regarding `O=C(NCC1CC1)C1CN(C(=O)c2cccc(Cl)c2)CC12CCOCC2` (configuration not stated), the Percent Effect in experiment [1] was 11.9%; in experiment [2] it was -14.2%.

`C1CC(c2noc(C3CC3)n2)CN(Cc2noc(C3CC3)n2)C1` (configuration not stated): the values for the Percent Effect in experiment [1] and in experiment [2] were -1.05% and 6.22%, respectively.

Take `CCCS(=O)(=O)Nc1ccc2c(c1)OCC(C)(C)C(=O)N2C`: the Percent Effect in experiment [1] is -4.25%; in experiment [2], -2.5%.

With `Cc1ccc(C(C)NC(=O)Nc2ccccc2CN2CCOCC2)o1` (configuration not stated), the Percent Effect is -6.02% in experiment [1] and 17.3% in experiment [2].

As for `CCc1nc(CN2CCOC(Cn3nc(C)nc3C)C2)no1` (configuration not stated), the Percent Effect in experiment [1] is 3.17%; in experiment [2], 28.4%.

As for `COC1CCN(C(=O)CCc2c(C)nc3ccnn3c2C)CC1`, the results for the Percent Effect in experiment [1] and in experiment [2] were -6.77% and 21%, respectively.

With `Cc1cnc(C(=O)N2CCCN(Cc3csc(C)n3)CC2)cn1`, the values for the Percent Effect in experiment [1] and in experiment [2] were -0.524% and -41.5%, respectively.

Take `CCOc1ccccc1Nc1nc2c(C)nn(C)c2c(=O)n1C`: the Percent Effect is 1.66% in experiment [1] and -24.7% in experiment [2].

Regarding `C[C@H]1C[C@H]2CN(C(=O)c3ccncn3)CC[C@H]2O1`, the Percent Effect is -0.436% in experiment [1] and -34.2% in experiment [2].

Turning to `Cc1csc(N2CCN(C(=O)CCc3ccccn3)CC2)n1`, the Percent Effect in experiment [1] is 5.27%; in experiment [2] it was 20.4%.

`O=C(NCc1cc[nH]n1)NCC(O)c1ccc(F)cc1F` (configuration not stated): the Percent Effect was 4.01% in experiment [1] and -25% in experiment [2].

`O=C(O)c1cc(S(=O)(=O)N2CCOc3ccccc32)ccc1F`: the Percent Effect in experiment [1] is -4.32%; in experiment [2] it was -3.29%.

With `CCc1nnsc1C(=O)N1CCCN(Cc2cnn(C)c2)CC1`, the Percent Effect in experiment [1] was 3.06%; in experiment [2] it was 7.82%.

On to `O=C1CC2(CCN(Cc3ccoc3)C2)CN1c1ccc2c(c1)OCO2` (configuration not stated), for which the results for the Percent Effect in experiment [1] and in experiment [2] were 5.29% and -93.1%, respectively.

As for `O=C(c1ccc(-n2ccnc2)nc1)N1CCCC(n2cccn2)C1` (configuration not stated), the Percent Effect in experiment [1] is -4.43%; in experiment [2], 28.7%.

For the compound `N#Cc1ccc(F)c(CN2CCCC2Cn2cnc3ccccc32)c1` (configuration not stated), the figures for the Percent Effect in experiment [1] and in experiment [2] were -0.466% and 31.2%, respectively.

For `CC(C)(C)c1nnc(CN2CCOC(Cn3cccn3)C2)o1` (configuration not stated), the Percent Effect in experiment [1] was -6.74%; in experiment [2], -2.05%.

As for `Cc1cn2c(n1)CCC(NC(=O)CCn1ccnn1)C2` (configuration not stated), the values for the Percent Effect in experiment [1] and in experiment [2] were -3.77% and 19.8%, respectively.

For `O=S(=O)(NCC1(O)CCOc2ccccc21)c1cccs1` (configuration not stated), the Percent Effect in experiment [1] was -0.546%; in experiment [2], -8.71%.

For the compound `Cn1cc(C(=O)N2CCCC(Cc3nccs3)C2)cn1` (configuration not stated), the Percent Effect in experiment [1] is 2.4%; in experiment [2], 14.9%.

In the case of `COCCNC(=O)C1(c2ccccc2C)CCOCC1`, the Percent Effect in experiment [1] was -1.82%; in experiment [2] it was 19.2%.

In the case of `FC(F)(F)c1cc(N2CCc3ncnc(NC4CC4)c3CC2)ncn1`, the Percent Effect is 5.62% in experiment [1] and -15.2% in experiment [2].

On to `CN1CCN(Cc2ccccc2CNC(=O)c2ccc(Br)cc2)CC1`, for which the Percent Effect in experiment [1] is -0.466%; in experiment [2] it was 0.652%.

`Clc1ccccc1-c1nc(CNCCn2cccn2)cs1`: the Percent Effect is -1.68% in experiment [1] and 15.3% in experiment [2].

As to `Cc1ncc2c(n1)CN(CCCc1nc3ccccc3o1)CC2`, the Percent Effect was 6.8% in experiment [1] and -10.6% in experiment [2].

With `COc1ccc(-c2nc(CN3CC(n4cc(C)cn4)C3)no2)cc1`, the results for the Percent Effect in experiment [1] and in experiment [2] were 6.9% and -20.1%, respectively.

As to `COc1cccc(CN2CCCCCC2c2cccs2)c1O` (configuration not stated), the Percent Effect is 0.335% in experiment [1] and -75.8% in experiment [2].

For `Cc1cnn(C2CCCN(C(=O)c3cc(C4CC4)on3)C2)c1` (configuration not stated), the Percent Effect in experiment [1] is -1.95%; in experiment [2], 14.5%.

As for `O=C(c1ccoc1)N1CCC2(CC1)C(=O)Nc1ccccc12`, the Percent Effect is -1.51% in experiment [1] and -2.64% in experiment [2].

With `O=C(Cc1c[nH]c2ccccc12)N1CCC(Nc2cccnn2)CC1`, the Percent Effect in experiment [1] was 1.83%; in experiment [2] it was -4.79%.

For `CS(=O)(=O)NCc1ncn2c1CN(C(=O)CC1CCCC1)CCC2`, the Percent Effect is -2.09% in experiment [1] and -6.05% in experiment [2].

For the compound `Cc1ccccc1CC(=O)N(C)C1CCN(c2ccccn2)CC1`, the Percent Effect in experiment [1] is -1.19%; in experiment [2] it was 6.11%.

With `Cc1nn(C)c2cnn(C(C)C(=O)NCc3cccnc3)c12` (configuration not stated), the Percent Effect in experiment [1] is -7.38%; in experiment [2] it was -21.6%.

Take `N#Cc1ccc(CN2CCN(C(=O)C3CCC3)[C@@H]3CS(=O)(=O)C[C@@H]32)cc1`: the Percent Effect in experiment [1] is -2.41%; in experiment [2] it was -34.5%.
